Assay results published in PubChem BioAssay AID2289 (National Center for Advancing Translational Sciences (NCATS), 2010).
The whole screen tested about 340,000 compounds, of which about 3,300 (0.97%) were called active. Another 9% or so got no clear call; they are omitted. Calls come from the whole dose curve; as a rule, active = well fitted inhibition curve with a large enough effect; inconclusive = small, poorly fitted or top-dose-only effect, or effect the other way; inactive = flat fitted curve, though single readings scatter. The list shows a part of the results.

Assay: qHTS Assay for Modulators of miRNAs and/or Inhibitors of miR-21; note: nearly all actives have a fitted effect of over 55% in size
Conditions: HeLa miR-21-FLuc reporter, luciferase luminescence, 48 h; actives lower the signal
Method in brief: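 Compounds were titrated across several concentrations (up to approximately 40 uM) and incubated 48 hours with HeLa miR-21-FLuc reporter cells (miR-21 target sequence downstream of FLuc, endogenous miR-21). Readout was firefly luciferase luminescence after lytic detection reagent.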
Potency is the fitted concentration of half-maximal effect.

Row | Structure (SMILES) | Potency
1 | COc1ccccc1-c1cc(C(=O)NC2CCCC2)no1 | 14.7 µM (active)
2 | CC1CCN(C(=O)CSc2nc3ccccc3[nH]2)CC1 | 2.93 µM (active)
3 | CCOC(=O)c1ccccc1N/C=C/C(=O)c1cccs1 | 9.27 µM (active)
4 | O=C(CSc1nccn1-c1ccccc1)Nc1nc2ccccc2s1 | 6.56 µM (active)
5 | CCOc1ccc2cc(C#N)c(SCC(=O)N3CCOCC3)nc2c1 | 1.17 µM (active)
6 | O=C(Nc1ccc(-c2nc3ccccc3s2)c(OC(=O)c2ccccc2)c1)c1ccccc1 | 0.329 µM (active)
7 | O=C(Nc1cccc(F)c1)c1ccc(-c2ccccc2Cl)o1 | 2.93 µM (active)
8 | COc1ccccc1/C=C/C1=NC(=C\N(C)C)/C(=O)O1 | 14.7 µM (active)
9 | CSc1nc(N)nc(SCC(=O)OC(C)C)c1C#N | 13.1 µM (active)
10 | COC(=O)C1C(=O)c2c([nH]c(C(=O)OC3CCCC3)c2C)CC1C (stereo unspecified) | 1.47 µM (active)
11 | COc1ccc(-c2nn(-c3ccccc3)cc2N)cc1 | 3.69 µM (active)
12 | Cc1cc(N/N=C/c2ccccc2Br)nc2ccccc12 | 13.1 µM (active)
13 | O=c1c2ccccc2nc(-c2ccccc2)n1Cc1ccccc1 | 14.7 µM (active)
14 | Cc1ccc2oc(-c3ccc(C)c(NC(=S)NC(=O)c4cccs4)c3)nc2c1 | 0.521 µM (active)
15 | CN1CCN(C(=S)c2ccc(-c3cccc(Cl)c3Cl)o2)CC1 | 5.21 µM (active)
16 | Cc1ccc(-c2cc3nc(C)cc(C)n3n2)cc1 | 3.69 µM (active)
17 | O=c1[nH]c2ccccc2c2cn(-c3ccccc3)nc12 | 4.65 µM (active)
18 | Cc1ccc(C)c(NC(=O)c2cc(-c3cc(C)ccc3O)n[nH]2)c1 | 5.21 µM (active)
19 | Cc1ccc2nc(-c3ccc(NC(=O)COc4ccccc4C(C)(C)C)cc3)sc2c1 | 6.56 µM (active)
20 | Cc1cc2cc(CCNC(=O)c3cccs3)c(=O)[nH]c2cc1C | 3.69 µM (active)
21 | O=C1/C(=C/c2ccc(O)c(O)c2)Oc2cc(O)ccc21 | 8.26 µM (active)
22 | Cc1ccc(Nc2nc(N)nc(CSC(=S)N3CCOCC3)n2)c(C)c1 | 10.4 µM (active)

Row | Structure (SMILES) | Potency
23 | CC(=O)C(/C=N/c1cc(-c2ccc(C)cc2)nn1-c1ccccc1)=C(\C)O | 1.47 µM (active)
24 | CC(C)OC(=O)c1ccc2nc3ccccc3nc2c1 | 0.656 µM (active)
25 | O=C(Nc1ccsc1C(=O)O)c1cccc(C(F)(F)F)c1 | 7.36 µM (active)
26 | C/C(=N\NC(=O)c1nn(C)c(C)c1Br)c1cccc(NC(=O)c2ccc(F)cc2)c1 | 1.85 µM (active)
27 | COc1cc2c(cc1NC(=O)c1ccc3c(c1)OCO3)oc1ccccc12 | 7.36 µM (active)
28 | C=CCN1N=C(/C=C/c2ccc(C)cc2)CCC1=O | 10.4 µM (active)
29 | Cc1nn(-c2cccc(C(F)(F)F)c2)c(Cl)c1/C=N/Nc1cccc(C(=O)O)c1 | 0.104 µM (active)
30 | CCCOc1cccc(C(=O)Nc2ccc(Br)cc2F)c1 | 1.85 µM (active)
31 | COc1ccc(Nc2oc(-c3ccc(OC)cc3)nc2C#N)cc1 | 2.93 µM (active)
32 | COc1ccc(CCn2nc(C)c([N+](=O)[O-])c2C)cc1 | 4.14 µM (active)
33 | Cc1nc(-c2noc(-c3ccccc3Cl)n2)c(C(F)(F)F)o1 | 11.7 µM (active)
34 | O=[N+]([O-])c1ccccc1OCCCn1cnc2ccccc21 | 2.93 µM (active)
35 | N/C(Cc1cccc2ccccc12)=N\OC(=O)Cc1cccs1 | 11.7 µM (active)
36 | O=C(Nc1ccc2oc(-c3cccnc3)nc2c1)c1ccco1 | 11.7 µM (active)
37 | CCc1ccc(NC(=O)c2ccccc2SC)cc1 | 7.36 µM (active)
38 | CCOc1ccc(-c2cn3nc(CC(C)C)sc3n2)cc1 | 2.93 µM (active)
39 | Cc1ccc(N/C=C/C(=O)c2ccccc2)cc1Br | 0.369 µM (active)
40 | Nc1c(C(=O)N2CCCCC2)sc2nc3c(cc12)CCCC3 | 1.31 µM (active)
41 | Cc1ccc(O)c(NC(=S)NC(=O)CC(C)C)c1 | 5.85 µM (active)
42 | CCOc1ccc(NC(=O)c2ccccc2SC)cc1 | 7.36 µM (active)
43 | COc1ccc(-c2cn3ccccc3n2)cc1[N+](=O)[O-] | 2.33 µM (active)
44 | Cc1cccc2nc(COc3ccc(Cl)c4cccnc34)cn12 | 16.5 µM (active)

Row | Structure (SMILES) | Potency
45 | Cc1ccc(C(=O)Cn2cnc3ccccc3c2=O)cc1 | 5.85 µM (active)
46 | COc1cc2ccccc2cc1C(=O)Nc1ccc(C)cn1 | 0.656 µM (active)
47 | CN(C)c1ccc(/C=C(/C#N)C(=O)NCc2ccccc2)o1 | 14.7 µM (active)
48 | COc1ccc(CNC(=O)Nc2ccccc2)cc1 | 4.65 µM (active)
49 | CCCC(=O)Nc1sc2c(c1C#N)CCCCC2 | 2.93 µM (active)
50 | O=C(Nc1cc(F)c(Br)cc1F)c1ccc(Cl)cc1 | 3.29 µM (active)
51 | Cc1nnc(SCc2ccccc2)c2cc3sccc3n12 | 14.7 µM (active)
52 | Fc1ccccc1Nc1nc2ccccc2n2nnnc12 | 16.5 µM (active)
53 | CCOC(=O)C1CCCN(C(=O)CCc2nnc(-c3ccc(C(C)=O)s3)o2)C1 (stereo unspecified) | 3.29 µM (active)
54 | Cc1ccc(-c2nnc(SCc3ccccc3)o2)cc1 | 2.93 µM (active)
55 | O=[N+]([O-])c1ncccc1OCc1ccc(Cl)c(Cl)c1 | 7.36 µM (active)
56 | COc1ccc(-c2nn(-c3ccccc3)cc2C#N)cc1 | 4.14 µM (active)
57 | Cc1ccsc1C(=O)OCC(=O)NCCC1=CCCCC1 | 18.5 µM (active)
58 | Cc1nn(-c2ccccc2)c(Cl)c1/C=N/NC(=O)c1ccnn1C | 5.21 µM (active)
59 | Cc1ccc2cc(NC(=O)c3ccccc3C)ccc2n1 | 5.85 µM (active)
60 | Oc1cccc(Nc2nc(O)c(/C=C3\C=Nc4ccccc43)s2)c1 | 8.26 µM (active)
61 | COc1ccc(NC(=O)C2CCCN(c3ncccn3)C2)cc1 (stereo unspecified) | 8.26 µM (active)
62 | Cc1ccc(-n2nc3cc(C)c(NC(=S)NC(=O)/C=C/c4ccco4)cc3n2)cc1 | 3.69 µM (active)
63 | N/C(=N\OC(=O)c1ccco1)c1ccc(Cl)cc1 | 4.65 µM (active)
64 | COc1ccc2nc(SCc3cccc(C)c3)nc(C)c2c1 | 7.36 µM (active)
65 | COC(=O)c1ccc(N2CCC(C)CC2)c(N)c1 | 4.14 µM (active)
66 | CCOc1ccc(N=C/C=C/c2ccccc2)c(O)c1 | 3.29 µM (active)
